Screening data deposited in PubChem by National Center for Advancing Translational Sciences (NCATS).
Rows were chosen to be rich in hits. Some 0.47% of all compounds tested hit in one or more screens of this group.
UbGFP stabilizer: inhibits proteasome, raising ubiquitin-GFP reporter fluorescence; Ubiquitin-GFP reporter cells, proteasome inhibition, GFP fluorescence; response scale: untreated = 0%, 10 µM MG-132 = 100%; Potency, µM (titrated, usually from 45.9 µM), for the others: at the highest dose activation (GFP accumulation), hits mostly activators; 67,000 tested, under 10 active; AID 526; active = well fitted activation curve with a large enough effect, not every such curve was filed as active; inconclusive = small, poorly fitted or top-dose-only effect, or another doubt; inactive = no such curve, though single readings can be large or run the other way; note: potency is the fitted concentration of half-maximal effect
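U2OS Ub(G76V)-GFP reporter; O/N plating, 0.5% FBS; cpd 46 uM–2.9 nM, 4 h, 37 °C; GFP+ cell count, 488/515 nm; norm. to basal vs 10 uM MG-132; CRC fit.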
Hsp90 Hop PPI: changes Hsp90-Hop TPR2A binding signal, up or down; actives 0.44% (n = 71,000); AlphaScreen TPR2A-His6 binding biotin-Hsp90 C-terminal peptide; Potency, µM (highest dose often 57 µM), without a hit: at the top dose activity change, negative = inhibition; active = well fitted curve in either direction with a large enough effect; inconclusive = small, poorly fitted or top-dose-only effect, or another doubt; note: potency is the fitted concentration of half-maximal effect; % is set by controls: 0 for no effect and ±100 for the full control effect
BRCT inh red: BRCT-phosphoprotein interaction inhibition (red fluorophore); actives 0.03% (n = 75,000); Potency, µM (highest dose often 76.9 µM), for the others: top-dose activity change, negative = inhibition, hits mostly inhibitors; P38398; BRCT-phosphopeptide binding, red fluorescence polarization; note: % is set by controls: 0 for no effect and ±100 for the full control effect
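Rhodamine-labelled pBACH1 10-mer (100 nM) bound to BRCT domain (100 nM) at pH 7.3; compounds incubated 12 min room temperature, polarization read. Free peptide defines full inhibition; unlabelled decapeptide titrated as control.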
USP2a inhib: USP2a (human) protease inhibition. USP2a enzymatic assay, qHTS inhibition. Potency, µM (top dose mostly 38.3 µM), for the others: at the highest dose activity change, negative = inhibition, usual class: inhibitors. actives 0.1% (n = 60,000). AID 927; note: potency is the fitted concentration of half-maximal effect; nearly all actives have a fitted effect of over 60% in size
Target sequence (O75604 whole entry, looked up): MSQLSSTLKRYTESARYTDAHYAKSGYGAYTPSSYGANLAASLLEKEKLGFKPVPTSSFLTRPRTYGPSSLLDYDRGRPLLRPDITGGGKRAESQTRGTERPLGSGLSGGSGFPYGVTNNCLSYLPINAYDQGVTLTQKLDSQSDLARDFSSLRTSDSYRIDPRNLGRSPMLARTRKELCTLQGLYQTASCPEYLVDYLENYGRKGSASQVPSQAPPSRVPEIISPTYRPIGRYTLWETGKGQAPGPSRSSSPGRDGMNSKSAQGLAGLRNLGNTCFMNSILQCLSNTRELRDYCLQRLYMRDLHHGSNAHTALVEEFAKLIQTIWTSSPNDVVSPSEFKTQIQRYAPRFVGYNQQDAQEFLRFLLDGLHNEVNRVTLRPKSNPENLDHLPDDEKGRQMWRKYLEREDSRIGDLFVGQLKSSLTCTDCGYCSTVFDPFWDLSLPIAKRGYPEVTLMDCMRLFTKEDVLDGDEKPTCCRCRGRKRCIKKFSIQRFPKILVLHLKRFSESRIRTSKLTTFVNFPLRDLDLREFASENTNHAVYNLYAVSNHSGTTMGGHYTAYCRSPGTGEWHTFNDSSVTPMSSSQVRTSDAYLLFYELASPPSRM
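USP2 core (20 nM final) was preincubated with compound for 30 min at RT in 20 mM Tris-HCl pH 8.0, 2 mM CaCl2, 2 mM beta-mercaptoethanol; Ub-PLA2 (20 nM) plus NBD C6-HPC (20 uM) then added, fluorescence read after 2.5 h.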
BRCT inh green: inhibitors of human BRCA1 BRCT-phosphoprotein interaction (green fluorophore); P38398; BRCA1 BRCT-phosphopeptide binding, green fluorescence polarization; Potency, µM (titrated, usually from 76.9 µM), for inactives: top-dose activity change, negative = inhibition, actives largely listed as inhibitors; actives 0.05% (n = 75,000); AID 875;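 note: potency is the fitted concentration of half-maximal effect; plate controls were peptide without protein for full effect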
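Fluorescence polarization: His-tagged BRCT (~35 kDa BRCA1 C-terminus, 250 nM) bound to 100 nM fluorescein-labeled phosphorylated 10-aa BACH1 peptide, pH 7.3 phosphate buffer with DTT and Tween 20. Compounds incubated 12 min at room temperature; inhibition read as lowered polarization.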
TsaE inh: displaces an ADP probe from E. coli YjeE (TsaE). P0AF67. purified YjeE enzyme, qHTS inhibition assay. Potency, µM. actives 0.05% (n = 71,000)
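Purified YjeE (10 uM) with BODIPY Texas Red-labeled ADP probe (2 uM); compounds pin-transferred, 15 min at room temperature. Binding inhibition read as decreased fluorescence polarization; ADP titration as control.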
* marks the source's active call; other numbers are inactive results; ! = not active in a repeat; [ ] = another dose, or the depositor's remark. Unless noted, calls come from the whole dose curve; as a rule, active = well fitted curve in the direction sought with a large enough effect; inconclusive = small, poorly fitted or top-dose-only effect, or another doubt; inactive = no such curve, though single readings can be large; an effect the other way counts as inactive or inconclusive.

What do the screens show for `Cc1nn(-c2ccc(S(=O)(=O)O)cc2)c(O)c1N=Nc1ccc(-c2ccc(N=Nc3ccc4c(S(=O)(=O)O)cc(S(=O)(=O)O)c(N)c4c3O)c(O)c2)cc1O.[Cu].[Cu]`?
UbGFP stabilizer: 1%[9.17 µM]; Hsp90 Hop PPI: -16%[11 µM]; BRCT inh red: 2.5µM*; BRCT inh green: 6.3µM*; TsaE inh: inconclusive

Results for Oc1c(C(Nc2nc3ccccc3s2)c2ccco2)ccc2cccnc12 (stereo not drawn) ?
UbGFP stabilizer: 2%; Hsp90 Hop PPI: inconclusive; BRCT inh red: 1%; USP2a inhib: 26%; BRCT inh green: -2%; TsaE inh: inactive

What do the screens show for `CCC(C)Nc1ccc(NC(C)CC)cc1` (stereo not drawn)?
Hsp90 Hop PPI: inconclusive; BRCT inh red: -8%; BRCT inh green: 0%; TsaE inh: 100µM*

What do the screens show for `O=c1c(-c2cccs2)nc2cnc(N3CCOCC3)nc2n1-c1ccccc1`?
UbGFP stabilizer: 29%; Hsp90 Hop PPI: 3.2µM*; BRCT inh red: 2%; USP2a inhib: 283%; BRCT inh green: 2%; TsaE inh: inactive

How did COc1c(O)cc2oc3cc(O)c(CC=C(C)C)c(O)c3c(=O)c2c1CC=C(C)C do in these assays?
UbGFP stabilizer: 4%; Hsp90 Hop PPI: -7%; BRCT inh red: 0%; USP2a inhib: 10µM*!; BRCT inh green: 1%; TsaE inh: inactive

How did N#C/C(=C\c1ccc(O)c(O)c1)C(=O)Nc1ccccc1 do in these assays?
UbGFP stabilizer: -8%; Hsp90 Hop PPI: 10µM*!; BRCT inh red: -2%; USP2a inhib: -20%; BRCT inh green: 16%; TsaE inh: inactive

How did O=C(c1cnccn1)N1CCC[C@@]2(CCN(c3ccccn3)C2)C1 do in these assays?
UbGFP stabilizer: 0%; Hsp90 Hop PPI: 0%; BRCT inh red: -1%; USP2a inhib: 14%; BRCT inh green: -3%; TsaE inh: inactive

How did Cc1cccc(Nc2nc(-c3ccccn3)cs2)n1 do in these assays?
UbGFP stabilizer: 3%; Hsp90 Hop PPI: -8%; BRCT inh red: -1%; USP2a inhib: 23%; BRCT inh green: -1%; TsaE inh: inactive

What do the screens show for `COC(=O)CSc1nc(N2CCOCC2)c2c(c1C#N)CC(C)(C)N(C)C2`?
UbGFP stabilizer: 5%; Hsp90 Hop PPI: -11%; BRCT inh red: -2%; USP2a inhib: -7%; BRCT inh green: -7%; TsaE inh: inactive

Results for O=C(c1csnn1)N1CCC2(CC1)CCN(C(c1ccccc1)c1ccccc1)CC2 ?
UbGFP stabilizer: 7%; Hsp90 Hop PPI: -3%; BRCT inh red: 0%; USP2a inhib: 111%; BRCT inh green: -2%; TsaE inh: inactive

How did CC(=O)N[C@@H]1C(O)OC(CO)C(O)C1O (stereo partly drawn) do in these assays?
BRCT inh red: 0%; USP2a inhib: -5%; BRCT inh green: 0%[3.08 µM]

Results for C=Cc1c(C)c2cc3nc(cc4[nH]c(cc5nc(cc1[nH]2)C(C)=C5CCC(=O)O)c(CCC(=O)OC)c4C)[C@@]1(C)C3=CC=C(C(=O)OC)[C@H]1C(=O)OC (tested in a mixture with another compound) ?
UbGFP stabilizer: 7%[20.5 µM]; Hsp90 Hop PPI: 0.25µM*; BRCT inh red: -1%[34.4 µM]; USP2a inhib: 67%[17.1 µM]; BRCT inh green: -1%[34.4 µM]; TsaE inh: inactive

Results for C[C@@H]1c2cccc(O)c2C(O)=C2C(=O)[C@@]3(O)C(O)=C(C(N)=O)C(=O)[C@@H](N(C)C)[C@@H]3[C@@H](O)[C@@H]21 ?
UbGFP stabilizer: -9%[20.5 µM]; Hsp90 Hop PPI: inconclusive; BRCT inh red: -1%[34.4 µM]; USP2a inhib: 16µM*; BRCT inh green: -1%[34.4 µM]; TsaE inh: inactive

Results for CN(C)CCCNc1cc(O)c2c(c1O)C(=O)c1ccccc1C2=O ?
UbGFP stabilizer: -6%[9.17 µM]; Hsp90 Hop PPI: inconclusive; BRCT inh red: inconclusive; BRCT inh green: -1%[15.4 µM]; TsaE inh: inactive

How did CC1CCN(c2nncc3ccccc23)CC1 do in these assays?
UbGFP stabilizer: 8%; Hsp90 Hop PPI: -1%; BRCT inh red: -1%; USP2a inhib: -6%; BRCT inh green: 0%; TsaE inh: inactive

How did O=C(N/N=C\c1ccccc1O)c1ccccc1O do in these assays?
UbGFP stabilizer: 1%; Hsp90 Hop PPI: 10µM*; BRCT inh red: -2%; BRCT inh green: 11%; TsaE inh: inactive

Results for CCCOc1ccccc1-c1nc2n[nH]nc2c(=O)[nH]1 ?
UbGFP stabilizer: 3%; Hsp90 Hop PPI: -2%; BRCT inh red: -8%; USP2a inhib: 10µM*; BRCT inh green: -1%[3.08 µM]; TsaE inh: inactive

Results for CN(C)c1ncc2nc(-c3ccc(Cl)cc3)c(=O)n(C)c2n1 ?
UbGFP stabilizer: 1%; Hsp90 Hop PPI: -3%; BRCT inh red: -1%; USP2a inhib: 34%; BRCT inh green: -1%; TsaE inh: inactive

How did O=C(OCC(=O)c1ccccc1Br)c1ccccn1 do in these assays?
UbGFP stabilizer: 7%; Hsp90 Hop PPI: 25µM*; BRCT inh red: -1%; USP2a inhib: 10%; BRCT inh green: 1%; TsaE inh: inactive

How did Brc1ccc(-c2nn3c(-c4ccncc4)nnc3s2)o1 do in these assays?
UbGFP stabilizer: 2%; Hsp90 Hop PPI: -3%; BRCT inh red: -2%; USP2a inhib: 3%; BRCT inh green: 0%; TsaE inh: inactive

What do the screens show for `CC(=O)N1c2ccccc2NC2=C(C(=O)CCC2)C1c1cccnc1` (stereo not drawn)?
UbGFP stabilizer: -2%; Hsp90 Hop PPI: -5%; BRCT inh red: -5%; USP2a inhib: 1.6µM*; BRCT inh green: 3%; TsaE inh: inactive

How did CC[C@H](C)[C@@H]1O[C@]2(CC[C@@H]1C)C[C@H]1C[C@H](CC=C(C)[C@@H](O[C@H]3C[C@H](OC)[C@H](O[C@H]4C[C@H](OC)[C@H](O)[C@H](C)O4)[C@H](C)O3)[C@@H](C)C=CC=C3CO[C@@H]4[C@@H](O)C(C)=C[C@H](C(=O)O1)[C@@]34O)O2 do in these assays?
UbGFP stabilizer: -5%; Hsp90 Hop PPI: -23%; BRCT inh red: -2%; USP2a inhib: 22%; BRCT inh green: -1%; TsaE inh: inactive

What do the screens show for `C[C@@H](CN1CCC(Cc2ccccc2)CC1)[C@H](O)c1ccc(O)cc1`?
UbGFP stabilizer: 0%; Hsp90 Hop PPI: -2%; BRCT inh red: 1%; USP2a inhib: 3%; BRCT inh green: -2%; TsaE inh: inactive

What do the screens show for `CCN(CC)c1ccc2cc(-c3nc4ccccc4[nH]3)c(=O)oc2c1`?
UbGFP stabilizer: 0.5µM*; Hsp90 Hop PPI: inconclusive; BRCT inh red: -2%; USP2a inhib: 70%[7.66 µM]; BRCT inh green: 65%; TsaE inh: inactive

What do the screens show for `CN(C)Cc1ccccc1-c1cc(NC2CC2)ncn1`?
UbGFP stabilizer: -3%; Hsp90 Hop PPI: -5%; BRCT inh red: 0%; USP2a inhib: -7%; BRCT inh green: 0%; TsaE inh: inactive

How did O=C(NCCCn1ccnc1)C(F)(F)C(F)(F)C(=O)NCCCn1ccnc1 do in these assays?
UbGFP stabilizer: 13%; Hsp90 Hop PPI: 25µM*; BRCT inh red: -2%; USP2a inhib: 1%; BRCT inh green: 0%; TsaE inh: inactive

What do the screens show for `Cc1cc(C)n(-c2nc(Nc3ccccc3)nc(-n3nc(C)cc3C)n2)n1`?
UbGFP stabilizer: 0%; Hsp90 Hop PPI: 0%; BRCT inh red: 1%; USP2a inhib: 13µM*; BRCT inh green: -1%; TsaE inh: inactive
